23 compounds from PubChem BioAssay (NCATS) can be followed below.

The target of assay [1] is Phospholipid hydroperoxide glutathione peroxidase GPX4 (Homo sapiens) (UniProt P36969). Put plainly: Primary qHTS Assay for Inhibitors of Recombinant Selenoprotein Glutathione Peroxidase 4 (GPX4) (AID 1845192). Further: on the % scale 0 is the no-effect control and ±100 the full control effect; nearly all actives have a fitted effect of over 65% in size. The settings on record: recombinant GPX4, GR-coupled NADPH fluorescence, 15 min; series mostly up to 27.8 µM. The method, boiled down:
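Steps: GPX4 plus compound, 30 min RT; add GR/GSH/NADPH master mix; start with cumene hydroperoxide; read 340/450 nm fluorescence at 0 and 15 min. Finals were 200 nM GPX4, 1 mM GSH, 0.5 mM CHP, 0.5 mM NADPH, 100 nM GR.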
In general terms: Quantitative high-throughput screening tests each substance at several concentrations.

Assay [2] concerns the target Luciferin 4-monooxygenase (Photinus pyralis) (UniProt P08659). Nature of the assay: Primary firefly luciferase (FLuc) qHTS assay for identification of artifact compounds. (AID 1845220). Further: nearly all actives have a fitted effect of over 60% in size.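 On activity change, negative = inhibition: plate controls were DMSO vehicle for no effect and no enzyme for full effect.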 The settings on record: purified firefly luciferase, luminescence, 5 min; series mostly up to 54.1 µM. The method, boiled down: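 Titrated compounds were incubated 15 min at RT, protected from light, with luciferin and ATP at 10 uM; reaction started with 10 nM FLuc, luminescence imaged at 5 min, and concentration-response fitted by Hill equation.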

Assay [3] can be described thus: Primary fluorescence-based thiol-reactive (MSTI) qHTS assay for identification of artifact compounds. (AID 1845221). Further: nearly all actives have a fitted effect of over 65% in size. Further: potency means the concentration at half of the fitted maximal effect.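 On activity change, negative = thiol reactive: thiol-reactive compounds lower the probe fluorescence signal.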 The following applies: MSTI thiol-reactivity probe, 1 h; series mostly up to 53.8 µM. In short, it runs like this:
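First, 4 uM MSTI in 2% DMSO/PBS pH 7.4 was dispensed; next, compounds were added; then plates sat 1 h at room temperature without light. Finally, emission at 598 nm was recorded.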

Each structure is given as a SMILES string. A number with no mark means an inactive call. Records with an inconclusive call do not appear. The source made the active and inactive calls. The call rests on the fitted dose curve; in most records, active means well fitted curve in the direction sought with a large enough effect; inconclusive means small, poorly fitted or top-dose-only effect, or another doubt; inactive means no such curve, though single readings can be large; an effect the other way counts as inactive or inconclusive. Where a SMILES comes first, the peptide text is derived from it. The star is where a group is joined. AMC = Cc1cc(=O)oc2cc(N*)ccc12; βNA = c1ccc2cc(N*)ccc2c1; Cbz = O=C(OCc1ccccc1)*

Sequence of Phospholipid hydroperoxide glutathione peroxidase GPX4 (Homo sapiens) (P36969 whole entry, looked up): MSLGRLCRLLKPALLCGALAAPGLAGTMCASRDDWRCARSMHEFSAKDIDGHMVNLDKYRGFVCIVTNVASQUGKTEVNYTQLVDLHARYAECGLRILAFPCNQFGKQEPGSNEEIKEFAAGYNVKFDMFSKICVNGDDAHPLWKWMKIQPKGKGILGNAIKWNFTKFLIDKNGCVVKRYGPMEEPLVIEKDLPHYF

For the compound `CCc1cccc2c3c([nH]c12)[C@@](CC)(CC(=O)O)OCC3`, the Potency entry in assay [1] and in assay [2] was “inactive” throughout.

`CCCSc1nc(NC2CC2c2ccc(F)c(F)c2)c2nnn(C3CC(OCCO)C(O)C3O)c2n1` (stereo unspecified): the Potency result in assay [1], in assay [2] and in assay [3] was “inactive” throughout.

On to `CC(C)=CCC/C(C)=C/CO[C@@H]1O[C@H](CO[C@@H]2O[C@@H](CO)[C@H](O)[C@H]2O)[C@@H](O)[C@H](O)[C@H]1O`, for which the Potency entry in assay [1] and in assay [2] was “inactive” each time.

On to `CCOC(=O)C(CCc1ccccc1)NC(C)C(=O)N1Cc2ccccc2CC1C(=O)O` (stereo unspecified), for which the Potency entry in assay [1], in assay [2] and in assay [3] was “inactive” each time.

As to `C=C1CCC[C@]2(C)CC[C@@](O)(C(=C)C(=O)O)C[C@@H]12`, the Potency entry in assay [1], in assay [2] and in assay [3] was “inactive” throughout.

For `COc1c(O[C@@H]2O[C@H](CO)[C@@H](O)[C@H](O)[C@H]2O)c(CCC(=O)O)cc2ccoc12`, the Potency entry in assay [1] and in assay [2] was “inactive” throughout.

`COc1cc(Nc2ccc([N+](=O)[O-])cc2C(=O)O)cc2ccccc12`: the Potency result in assay [1] and in assay [2] was “inactive” in each case.

Consider `CCc1nnc(NS(=O)(=O)c2ccc(NC(=S)NC(=O)/C=C/c3ccc(F)cc3)cc2)s1`, for which the Potency entry in assay [1], in assay [2] and in assay [3] was “inactive” in each case.

As to `C[C@@H]1O[C@@H](O[C@H]2[C@@H]3C=CO[C@@H](O[C@@H]4O[C@H](CO)[C@@H](O)[C@H](O)[C@H]4O)[C@@H]3[C@@]3(CO)O[C@@H]23)[C@H](O)[C@H](OC(=O)/C=C/c2ccc(O)cc2)[C@H]1OC(=O)/C=C/c1ccc(O)cc1`, the Potency entry in assay [1], in assay [2] and in assay [3] was “inactive” in each case.

As to `Nc1c(-c2ccccc2)nc(Cl)c2c(O)n[nH]c(=O)c12`, the Potency result in assay [1] and in assay [2] was “inactive” throughout.

As for `C[C@@H]1CC[C@]2(C(=O)O[C@@H]3O[C@H](CO[C@@H]4O[C@H](CO)[C@@H](O)[C@H](O)[C@H]4O)[C@@H](O)[C@H](O)[C@H]3O)CC[C@]3(C)C(=CCC4[C@@]5(C)CC[C@H](O)[C@](C)(C(=O)O)C5CC[C@]43C)[C@@H]2[C@]1(C)O` (stereo partly specified), the Potency result in assay [1] was “inactive”. Also, the activity change, negative = inhibition in assay [2] is -0.663% [at 11.6 µM]. Moreover, in assay [3], the activity change, negative = thiol reactive is 22.8% [at 11.5 µM].

With `CC(CC12CCCN1C(=O)C1CCCN1C2=O)OC(N)=O` (stereo unspecified), the Potency entry in assay [1], in assay [2] and in assay [3] was “inactive” in each case.

In the case of `CC(C)=CC1C[C@](C)(O)[C@@H]2[C@H]3CCC4[C@@]5(C)CC[C@H](O[C@@H]6OC[C@H](O)[C@H](O[C@@H]7O[C@H](CO[C@@H]8O[C@H](CO)[C@@H](O)[C@H](O)[C@H]8O)[C@@H](O)[C@H](O)[C@H]7O)[C@H]6O[C@@H]6O[C@@H](C)[C@H](O)[C@@H](O)[C@H]6O)C(C)(C)[C@@H]5CC[C@@]4(C)[C@@]34CO[C@@]2(C4)O1` (stereo partly specified), the Potency entry in assay [1] was “inactive”. Also, the outcome in assay [2] is “inactive [at 11.6 µM]”. Further, the activity change, negative = thiol reactive in assay [3] is 458% [at 11.5 µM].

As for `CC1(O)CCC2C(C3C1CCC3(C)O)C2(C)C` (stereo unspecified), the Potency result in assay [1], in assay [2] and in assay [3] was “inactive” throughout.

Consider `O=C(O)c1cccc(CN2C(=O)/C(=C(\c3ccccc3)c3ccc(Cl)cc3)c3ccccc32)c1`, for which, in assay [2], the Potency result is “inactive”.

As to `CC(C)CC(NC(=O)OCc1ccccc1)C(=O)NC(CC(C)C)C(=O)NC(CCC(=O)O)C(=O)Nc1ccc2ccccc2c1` (stereo not drawn) (Cbz-Leu-Leu-Glu-βNA; configuration not given here), the Potency entry in assay [1] and in assay [3] was “inactive” each time.

Take `Cc1cc(=O)oc2cc(NC(=O)[C@H](CCC(=O)O)NC(=O)[C@H](CC(C)C)NC(=O)[C@H](CC(C)C)NC(=O)OCc3ccccc3)ccc12` (Cbz-Leu-Leu-Glu-{AMC}): the Potency result in assay [2] and in assay [3] was “inactive” each time.

`CCCCCOC(=O)Nc1nc(=O)n(C2O[C@H](C)[C@@H](O)[C@H]2O)cc1F` (stereo partly specified): the Potency entry in assay [1], in assay [2] and in assay [3] was “inactive” throughout.

Turning to `CC1(C)CC[C@]2(C(=O)O[C@@H]3O[C@H](CO)[C@@H](O)[C@H](O)[C@H]3O)CC[C@]3(C)C(=CCC4[C@@]5(C)C[C@@H](O)[C@H](O)[C@@](C)(CO)C5[C@H](O)C[C@]43C)C2[C@@H]1O` (stereo partly specified), the Potency result in assay [1] and in assay [2] was “inactive” throughout. In addition, the Potency in assay [3] is 3.16 µM (active).

Turning to `COc1cncc(C#Cc2ccccn2)c1`, the Potency entry in assay [3] is “inactive”.

Take `COc1ccnc2[nH]cc(C(=O)C(=O)N3CCN(C(=O)c4ccccc4)CC3C)c12` (stereo unspecified): the Potency entry in assay [1], in assay [2] and in assay [3] was “inactive” throughout.

With `C=C1CCC2(OC1)OC1CC3C4CC=C5CC(O)CC(O[C@@H]6OC[C@H](OC(=O)C(O)C(C)CC)[C@H](O)[C@H]6O[C@@H]6O[C@@H](C)[C@H](O)[C@@H](O)[C@H]6O)C5(C)C4CCC3(C)C1C2C` (stereo partly specified), in assay [2], the activity change, negative = inhibition was 0.354% [at 11.6 µM].

As for `C=C1CCC(OC(C)=O)C2(C)CC3OC(=O)C(C)=C3CC12` (stereo unspecified), the Potency result in assay [1], in assay [2] and in assay [3] was “inactive” throughout.
